Data taken from PubChem BioAssay AID1851 (National Center for Advancing Translational Sciences (NCATS), 2009).
The whole screen tested about 16,000 compounds, of which about 2,600 (16%) were called active. About 20% were inconclusive and are not listed. Not all results are given here. Values without a mark were called inactive. The call rests on the fitted dose curve; in most records, active means well fitted curve in the direction sought with a large enough effect; inconclusive means small, poorly fitted or top-dose-only effect, or effect the other way; inactive means no such curve, though single readings can be large or run the other way.

molecular target: Cytochrome P450 2D6 (Homo sapiens) (UniProt P10635); test: Cytochrome panel assay with activity outcomes; conditions: recombinant CYP, pro-luciferin dealkylation, luminescence, p450-cyp2d6; series mostly up to 57.1 µM; activity, negative = inhibition: at the top concentration
On the % scale 0 is the no-effect control and ±100 the full control effect.

Chain of Cytochrome P450 2D6 (Homo sapiens) (P10635 whole entry, looked up): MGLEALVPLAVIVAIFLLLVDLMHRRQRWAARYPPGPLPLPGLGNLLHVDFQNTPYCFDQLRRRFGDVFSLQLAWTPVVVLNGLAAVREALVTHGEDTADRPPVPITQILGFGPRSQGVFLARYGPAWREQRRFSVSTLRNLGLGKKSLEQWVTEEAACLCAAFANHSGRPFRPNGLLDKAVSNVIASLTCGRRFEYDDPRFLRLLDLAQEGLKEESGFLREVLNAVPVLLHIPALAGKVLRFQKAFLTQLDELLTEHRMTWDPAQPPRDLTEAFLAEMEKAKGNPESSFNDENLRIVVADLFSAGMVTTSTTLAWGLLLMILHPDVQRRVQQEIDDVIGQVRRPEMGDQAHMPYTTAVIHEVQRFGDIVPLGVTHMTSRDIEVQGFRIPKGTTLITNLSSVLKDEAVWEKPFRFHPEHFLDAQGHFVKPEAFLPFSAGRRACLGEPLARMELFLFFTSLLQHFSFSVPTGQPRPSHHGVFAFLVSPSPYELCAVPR

Row | Structure (SMILES) | activity, negative = inhibition | AC50
1 | CC(C)CO/N=C1/C[C@@H](O)[C@@H](O)[C@@H]2[C@@H]3C(=O)N(C[C@@H]4CCCO4)C(=O)[C@H]3CC[C@@H]12 | 17.5% [at 11.4 µM] | –
2 | COC(=O)COc1ccc(/C=C2/SC(=O)N(CC(=O)N3CCCC3)C2=O)cc1Br | 14% | –
3 | CCOC(=O)CNc1c(-c2ccccc2)nc2ccc(Cl)cn12 | – | 7.94 µM (active)
4 | Cc1cccc(N2CCN(c3ccc(NC(=O)/C=C(/C(=O)O)c4ccccc4)cc3)CC2)c1 | 4.26% | –
5 | CCN1C(=O)C(O)(C2COC(C)(C)CC2=O)c2ccccc21 (centres undefined) | -0.608% | –
6 | CCCCCCC/C=C\CCCCCCCCC(=O)O | – | inactive
7 | O=C(N/N=C/C=C/c1ccc([N+](=O)[O-])cc1)c1cccs1 | 14.5% | –
8 | O=C(N/N=C1/C[C@@H](O)[C@@H](O)[C@@H]2[C@H]3C(=O)N(c4ccc(F)cc4F)C(=O)[C@@H]3CC[C@H]12)OCc1ccccc1 | -17.3% [at 11.4 µM] | –
9 | Cc1sc2ncnc(OCC(=O)NC(C)C)c2c1C | -7.35% | –
10 | CC1CCCC(NC(=O)c2n[nH]c(=O)c3ccccc23)C1C (centres undefined) | -6.47% | –
11 | COc1ccc2[nH]cc(CCNc3nc(-c4cccnc4)nc4ccccc34)c2c1 | – | 6.31 µM (active)
12 | CCCN(CCC)CCCNS(=O)(=O)c1cc(Br)cc2c1N(C(C)=O)CC2 | -20.5% | –
13 | Cc1nn(C)cc1C(C(=O)NC1CCCCC1)N(C(=O)Cc1cccs1)c1ccc(C(C)C)cc1 (centres undefined) | -20.7% | –
14 | C=CC1=C(C)C2=Cc3c(C=C)c(C)c4[n]3[Sn+2][n]3c(c(C)c(CCC(=O)O)c3=CC3=NC(=C4)C(C)=C3CCC(=O)O)=CC1=N2 | – | 1.26 µM (active)
15 | COC(=O)C/C=C\[C@@H](C)[C@@H](/C=N\O[C@@H](C)c1cc(-c2c(C)cc(C)cc2C)no1)NS(=O)(=O)c1ccc(C)cc1 | 10.9% [at 11.4 µM] | –
16 | Cc1ccc(S(=O)(=O)CC(O)CN2CCCC2=O)cc1 (centres undefined) | -5.29% | –
17 | O=c1c(-c2ccc(Cl)cc2)nc2cnc(N3CCNCC3)nc2n1Cc1ccc(F)cc1 | -15.4% | –
18 | Cc1ccc(-n2cnc(=O)c3cccnc32)cc1 | 1.45% | –
19 | CC(C)Cc1nc(N2CCN(C(=O)c3ccccc3)CC2)c(C#N)c2c1CCC2 | -29.2% | –
20 | Cc1ccccc1CN1C2=NCCN2C(=O)C2=C1CCN(Cc1ccccc1)C2 | -16.1% [at 11.4 µM] | –
21 | CN=C(N)/N=C(\N)Nc1cc2ccccc2c2ccccc12 | – | 1.58 µM (active)
22 | COc1cc(N)c(Cl)cc1C(=O)NC1CCN(Cc2ccccc2)CC1 | – | 0.0126 µM (active)
23 | O=C(N/C(=C\c1cccs1)C(=O)N1CCCCCC1)c1ccccc1 | 36.2% | –
24 | CCCC[C@@H]1C[C@H]1C(NC(=O)c1cccs1)c1ccc(C(F)(F)F)cc1 (some centres undefined) | 3.39% | –
25 | Oc1ccccc1CNn1cnnc1 | 17.8% | –

Row | Structure (SMILES) | activity, negative = inhibition | AC50
26 | CCOc1cc(C)ccc1OCc1nnc(SCC(=O)c2cccc([N+](=O)[O-])c2)n1C | -3.48% | –
27 | COc1ccc(NC(=O)c2cc(-c3cccnc3)nc3ccc(C)cc23)cc1OC | 8.76% | –
28 | Cc1nnc(NC(=O)c2cccc(NC(=O)C(C)C)c2)s1 | -16.4% | –
29 | COc1ccc2[nH]cc(CCNc3ccnc(-c4ccoc4)n3)c2c1 | – | 12.6 µM (active)
30 | Cc1ccc(OCC(=O)NNC(=O)CCC(=O)Nc2ccc(C)cc2C)cc1 | 1.32% | –
31 | COc1ccc(C(=O)N2CCC3(CCCN(C(=O)Nc4cccc(C#N)c4)C3)CC2)cc1 | -5.65% | –
32 | COc1ccc(C(C(=O)NC2CCCC2)N(Cc2ccc(F)cc2)C(=O)c2ccn[nH]2)cc1OC (centres undefined) | -3.02% | –
33 | CN(C)C(=O)CN(c1ccc2c(c1)OCO2)S(C)(=O)=O | -17.5% | –
34 | O=C1[C@H]2CCn3c(=O)n(-c4ccccc4)c(=O)n3[C@H]2[C@H](O)[C@H]2O[C@@H]12 | -6.63% [at 11.4 µM] | –
35 | COc1cccc2c1[C@@H]1CN(CCCCn3c(=O)[nH]c4c(sc5ncc(-c6ccccc6)nc54)c3=O)C[C@H]1CO2 | – | 31.6 µM (active)
36 | O=c1cc(-c2ccccc2)oc2cc(O)c(O)c(O)c12 | -2.03% | –
37 | O=c1cnc2cnc(Nc3ccccc3)nc2n1C[C@H]1CCCO1 | -9.42% | –
38 | C1CNCCOCCNCCN1 | -1.08% | –
39 | CCOc1ccc(-c2nnc3ccc(SCC(=O)NCc4ccco4)nn23)cc1 | -3.12% | –
40 | CCCC[C@@H]1C[C@H]1C(NC(=O)Cc1ccccc1)c1ccc(-c2ccccc2)cc1 (some centres undefined) | -5.89% | –
41 | COc1ccc(-c2nnn(CC(=O)N(CC(=O)NCCC(C)C)Cc3cccs3)n2)cc1OC | – | 11.2 µM (active)
42 | CS(=O)(=O)Nc1c(O)ccc2c1CCC[C@H]2C1=NCCN1 | -10.4% | –
43 | Cc1ccc(Cn2cnc3c(nnn3Cc3ccc(Cl)cc3)c2=O)cc1 | 11.9% | –
44 | Cc1cc2ccccc2c[n+]1CC(O)C[n+]1cc2ccccc2cc1C | – | 0.0251 µM (active)
45 | C[C@@]12CC3CC(N)(C1)C[C@@](C)(C3)C2 | -15.5% [at 25.6 µM] | –
46 | O=c1c(-c2ccc(Cl)cc2)nc2cnc(N3CCOCC3)nc2n1C1CC1 | -4.21% | –
47 | NS(=O)(=O)c1ccc(NCc2nc3ccccc3[nH]2)cc1 | -10.2% [at 11.4 µM] | –
48 | Cc1ccc2[nH]c(=O)c(NC(N)=S)nc2c1 | -20.2% | –
49 | Cc1cc(Oc2ccccc2)nc(-c2ccccc2)n1 | -9.47% | –
